From ChEMBL document CHEMBL1961873, “Compounds: GSK PKIS; Assays: Nanosyn kinase panel” (2012)
Values joined by “and” are separate entries in the source; they are usually repeats but may differ in a detail not shown here. Equal entries are not always repeated.

How the values were obtained:
[1] = molecular target: T1, Ephrin type-B receptor 2 (Homo sapiens) (UniProt P29323); details: at 1 µM
T1 sequence (whole entry): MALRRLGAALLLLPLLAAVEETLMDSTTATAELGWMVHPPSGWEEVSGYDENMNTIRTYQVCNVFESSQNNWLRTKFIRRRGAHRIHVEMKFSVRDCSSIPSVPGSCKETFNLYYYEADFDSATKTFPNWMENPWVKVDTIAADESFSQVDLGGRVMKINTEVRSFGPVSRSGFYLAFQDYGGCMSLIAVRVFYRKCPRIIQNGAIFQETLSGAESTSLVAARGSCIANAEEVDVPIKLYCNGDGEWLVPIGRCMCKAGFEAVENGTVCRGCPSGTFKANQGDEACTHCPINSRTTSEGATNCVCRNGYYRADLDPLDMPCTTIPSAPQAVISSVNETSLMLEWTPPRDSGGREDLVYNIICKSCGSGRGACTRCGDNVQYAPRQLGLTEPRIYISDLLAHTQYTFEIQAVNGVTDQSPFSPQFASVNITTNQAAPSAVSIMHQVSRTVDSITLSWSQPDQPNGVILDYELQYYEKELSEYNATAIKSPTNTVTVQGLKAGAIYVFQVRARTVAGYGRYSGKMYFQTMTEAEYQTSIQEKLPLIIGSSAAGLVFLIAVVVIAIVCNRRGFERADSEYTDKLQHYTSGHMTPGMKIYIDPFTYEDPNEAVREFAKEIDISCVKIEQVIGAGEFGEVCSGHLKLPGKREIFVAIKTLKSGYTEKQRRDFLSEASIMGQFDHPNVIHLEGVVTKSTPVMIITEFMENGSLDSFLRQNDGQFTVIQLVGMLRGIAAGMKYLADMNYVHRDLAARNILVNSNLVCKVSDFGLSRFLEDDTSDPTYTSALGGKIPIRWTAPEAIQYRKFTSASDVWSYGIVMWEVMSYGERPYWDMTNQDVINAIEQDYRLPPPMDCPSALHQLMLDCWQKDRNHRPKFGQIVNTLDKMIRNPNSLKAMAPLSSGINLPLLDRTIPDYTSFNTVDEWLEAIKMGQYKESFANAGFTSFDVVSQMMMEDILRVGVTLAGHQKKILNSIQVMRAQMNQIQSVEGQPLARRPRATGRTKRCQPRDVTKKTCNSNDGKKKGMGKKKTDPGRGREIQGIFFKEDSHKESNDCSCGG

[2] = molecular target: T2, Ephrin type-B receptor 3 (Homo sapiens) (UniProt P54753); details: at 0.1 µM
T2 sequence (whole entry): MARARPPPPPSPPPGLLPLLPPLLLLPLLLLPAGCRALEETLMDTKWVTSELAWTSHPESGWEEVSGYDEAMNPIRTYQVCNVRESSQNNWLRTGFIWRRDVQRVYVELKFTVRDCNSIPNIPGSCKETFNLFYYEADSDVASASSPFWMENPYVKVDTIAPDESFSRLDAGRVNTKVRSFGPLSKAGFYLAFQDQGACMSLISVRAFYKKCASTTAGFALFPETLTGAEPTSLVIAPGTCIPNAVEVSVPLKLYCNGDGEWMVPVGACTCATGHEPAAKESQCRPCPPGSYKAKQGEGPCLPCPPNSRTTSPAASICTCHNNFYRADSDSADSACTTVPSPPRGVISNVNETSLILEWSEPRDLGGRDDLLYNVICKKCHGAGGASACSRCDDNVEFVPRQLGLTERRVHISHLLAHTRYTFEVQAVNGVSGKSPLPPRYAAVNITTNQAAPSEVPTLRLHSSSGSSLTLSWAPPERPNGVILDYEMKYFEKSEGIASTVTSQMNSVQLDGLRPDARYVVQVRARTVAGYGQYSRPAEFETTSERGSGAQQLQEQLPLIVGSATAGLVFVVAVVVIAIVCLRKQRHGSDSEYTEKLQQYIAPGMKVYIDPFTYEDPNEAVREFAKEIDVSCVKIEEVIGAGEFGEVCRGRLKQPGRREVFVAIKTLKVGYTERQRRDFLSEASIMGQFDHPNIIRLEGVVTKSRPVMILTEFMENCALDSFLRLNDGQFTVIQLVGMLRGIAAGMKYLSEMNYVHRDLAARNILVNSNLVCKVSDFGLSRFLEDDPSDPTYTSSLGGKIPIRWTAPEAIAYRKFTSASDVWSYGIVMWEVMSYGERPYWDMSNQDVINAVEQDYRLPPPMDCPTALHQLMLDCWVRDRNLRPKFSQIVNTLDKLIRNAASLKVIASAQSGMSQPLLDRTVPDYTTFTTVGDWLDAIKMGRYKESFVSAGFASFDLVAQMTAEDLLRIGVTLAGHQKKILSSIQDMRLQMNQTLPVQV

[3] = molecular target: T2, Ephrin type-B receptor 3 (Homo sapiens); details: at 1 µM
[4] = molecular target: T3, Ephrin type-B receptor 4 (Homo sapiens) (UniProt P54760); details: at 0.1 µM
T3 sequence (whole entry): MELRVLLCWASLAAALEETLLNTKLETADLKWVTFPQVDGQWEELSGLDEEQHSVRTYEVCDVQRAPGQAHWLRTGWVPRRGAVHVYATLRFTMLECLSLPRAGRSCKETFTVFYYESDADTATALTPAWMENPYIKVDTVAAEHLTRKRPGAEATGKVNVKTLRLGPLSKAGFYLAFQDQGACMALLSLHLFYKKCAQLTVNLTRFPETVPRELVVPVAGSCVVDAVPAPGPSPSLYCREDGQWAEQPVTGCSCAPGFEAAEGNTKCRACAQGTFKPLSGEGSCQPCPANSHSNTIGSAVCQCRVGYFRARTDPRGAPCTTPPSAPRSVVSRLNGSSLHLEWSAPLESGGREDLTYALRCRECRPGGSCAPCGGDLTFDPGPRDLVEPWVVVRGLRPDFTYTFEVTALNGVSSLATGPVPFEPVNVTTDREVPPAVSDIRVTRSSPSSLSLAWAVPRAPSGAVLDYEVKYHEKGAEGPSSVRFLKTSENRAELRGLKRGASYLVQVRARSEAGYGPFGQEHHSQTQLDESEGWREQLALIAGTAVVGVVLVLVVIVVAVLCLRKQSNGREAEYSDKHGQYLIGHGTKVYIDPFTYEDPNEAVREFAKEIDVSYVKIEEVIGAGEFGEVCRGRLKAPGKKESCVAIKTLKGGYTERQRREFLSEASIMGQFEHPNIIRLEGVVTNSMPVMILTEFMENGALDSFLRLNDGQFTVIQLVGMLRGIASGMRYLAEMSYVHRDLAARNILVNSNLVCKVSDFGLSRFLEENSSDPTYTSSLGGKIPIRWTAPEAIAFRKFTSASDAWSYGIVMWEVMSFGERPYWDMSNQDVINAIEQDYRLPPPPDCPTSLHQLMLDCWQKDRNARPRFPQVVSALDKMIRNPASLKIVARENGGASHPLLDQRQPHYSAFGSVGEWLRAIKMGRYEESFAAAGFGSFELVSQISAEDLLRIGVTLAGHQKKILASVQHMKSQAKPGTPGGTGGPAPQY

[5] = molecular target: T3, Ephrin type-B receptor 4 (Homo sapiens); details: at 1 µM
[6] = molecular target: Receptor tyrosine-protein kinase erbB-2 (Homo sapiens) (UniProt P04626); details: at 0.1 µM
[7] = molecular target: Receptor tyrosine-protein kinase erbB-2 (Homo sapiens) (UniProt P04626); details: at 1 µM
[8] = molecular target: Receptor tyrosine-protein kinase erbB-4 (Homo sapiens) (UniProt Q15303); details: at 0.1 µM
[9] = molecular target: Receptor tyrosine-protein kinase erbB-4 (Homo sapiens) (UniProt Q15303); details: at 1 µM
[10] = molecular target: Tyrosine-protein kinase Fer (Homo sapiens) (UniProt P16591); details: at 0.1 µM;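 also: reported figures are averaged percent inhibition of FER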
Chain of Tyrosine-protein kinase Fer (Homo sapiens) (P16591 whole entry, looked up): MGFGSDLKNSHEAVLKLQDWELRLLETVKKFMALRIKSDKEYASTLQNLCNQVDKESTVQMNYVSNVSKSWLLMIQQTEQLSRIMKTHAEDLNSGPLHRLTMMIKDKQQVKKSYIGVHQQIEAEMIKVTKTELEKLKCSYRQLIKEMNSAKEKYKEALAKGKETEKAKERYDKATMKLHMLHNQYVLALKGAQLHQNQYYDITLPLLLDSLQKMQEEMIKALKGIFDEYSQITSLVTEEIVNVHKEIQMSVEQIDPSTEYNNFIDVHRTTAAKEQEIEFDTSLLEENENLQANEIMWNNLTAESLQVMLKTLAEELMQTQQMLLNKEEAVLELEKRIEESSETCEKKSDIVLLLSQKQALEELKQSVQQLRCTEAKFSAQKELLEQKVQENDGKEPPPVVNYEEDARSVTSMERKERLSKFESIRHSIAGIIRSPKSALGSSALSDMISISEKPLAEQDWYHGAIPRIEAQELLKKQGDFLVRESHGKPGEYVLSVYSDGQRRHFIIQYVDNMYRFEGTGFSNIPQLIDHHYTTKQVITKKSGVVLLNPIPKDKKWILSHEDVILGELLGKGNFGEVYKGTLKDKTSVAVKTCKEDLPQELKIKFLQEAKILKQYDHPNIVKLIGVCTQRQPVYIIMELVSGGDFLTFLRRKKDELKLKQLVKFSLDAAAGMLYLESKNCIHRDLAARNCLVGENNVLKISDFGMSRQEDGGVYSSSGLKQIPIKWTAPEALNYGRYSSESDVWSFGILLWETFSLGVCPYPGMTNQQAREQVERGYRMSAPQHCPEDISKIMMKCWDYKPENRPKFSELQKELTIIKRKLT

Chain of Receptor tyrosine-protein kinase erbB-2 (Homo sapiens) (P04626 whole entry): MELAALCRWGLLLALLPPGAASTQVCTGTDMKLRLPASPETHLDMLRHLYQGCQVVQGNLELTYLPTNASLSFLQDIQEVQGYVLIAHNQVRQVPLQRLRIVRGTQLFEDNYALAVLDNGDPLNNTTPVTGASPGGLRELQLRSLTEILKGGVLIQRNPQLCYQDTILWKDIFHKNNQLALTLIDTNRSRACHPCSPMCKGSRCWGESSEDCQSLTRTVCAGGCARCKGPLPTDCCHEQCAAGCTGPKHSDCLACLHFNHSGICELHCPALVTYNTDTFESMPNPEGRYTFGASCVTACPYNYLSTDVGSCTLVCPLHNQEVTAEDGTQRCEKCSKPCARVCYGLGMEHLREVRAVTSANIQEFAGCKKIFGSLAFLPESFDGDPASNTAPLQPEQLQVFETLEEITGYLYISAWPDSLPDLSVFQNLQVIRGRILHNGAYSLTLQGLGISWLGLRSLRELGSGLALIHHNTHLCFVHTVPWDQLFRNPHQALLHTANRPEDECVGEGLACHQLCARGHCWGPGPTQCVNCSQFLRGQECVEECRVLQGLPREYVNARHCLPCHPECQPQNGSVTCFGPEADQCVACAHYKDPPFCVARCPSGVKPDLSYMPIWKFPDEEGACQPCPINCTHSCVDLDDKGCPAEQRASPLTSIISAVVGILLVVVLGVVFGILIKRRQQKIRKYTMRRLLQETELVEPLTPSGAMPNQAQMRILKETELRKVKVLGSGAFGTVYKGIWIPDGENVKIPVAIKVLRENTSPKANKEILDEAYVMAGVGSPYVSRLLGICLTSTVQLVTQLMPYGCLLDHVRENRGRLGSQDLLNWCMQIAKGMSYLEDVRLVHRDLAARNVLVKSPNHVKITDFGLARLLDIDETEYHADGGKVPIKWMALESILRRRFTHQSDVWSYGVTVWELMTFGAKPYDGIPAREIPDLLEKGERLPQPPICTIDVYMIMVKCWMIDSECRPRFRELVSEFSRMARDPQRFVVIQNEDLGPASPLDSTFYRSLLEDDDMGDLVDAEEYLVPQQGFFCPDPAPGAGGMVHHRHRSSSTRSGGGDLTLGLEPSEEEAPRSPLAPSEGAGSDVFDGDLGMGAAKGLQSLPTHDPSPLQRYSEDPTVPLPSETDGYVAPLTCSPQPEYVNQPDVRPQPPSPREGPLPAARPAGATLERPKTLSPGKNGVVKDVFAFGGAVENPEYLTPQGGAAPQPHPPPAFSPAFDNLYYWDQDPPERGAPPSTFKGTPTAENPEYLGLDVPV
Chain of Receptor tyrosine-protein kinase erbB-4 (Homo sapiens) (Q15303 whole entry): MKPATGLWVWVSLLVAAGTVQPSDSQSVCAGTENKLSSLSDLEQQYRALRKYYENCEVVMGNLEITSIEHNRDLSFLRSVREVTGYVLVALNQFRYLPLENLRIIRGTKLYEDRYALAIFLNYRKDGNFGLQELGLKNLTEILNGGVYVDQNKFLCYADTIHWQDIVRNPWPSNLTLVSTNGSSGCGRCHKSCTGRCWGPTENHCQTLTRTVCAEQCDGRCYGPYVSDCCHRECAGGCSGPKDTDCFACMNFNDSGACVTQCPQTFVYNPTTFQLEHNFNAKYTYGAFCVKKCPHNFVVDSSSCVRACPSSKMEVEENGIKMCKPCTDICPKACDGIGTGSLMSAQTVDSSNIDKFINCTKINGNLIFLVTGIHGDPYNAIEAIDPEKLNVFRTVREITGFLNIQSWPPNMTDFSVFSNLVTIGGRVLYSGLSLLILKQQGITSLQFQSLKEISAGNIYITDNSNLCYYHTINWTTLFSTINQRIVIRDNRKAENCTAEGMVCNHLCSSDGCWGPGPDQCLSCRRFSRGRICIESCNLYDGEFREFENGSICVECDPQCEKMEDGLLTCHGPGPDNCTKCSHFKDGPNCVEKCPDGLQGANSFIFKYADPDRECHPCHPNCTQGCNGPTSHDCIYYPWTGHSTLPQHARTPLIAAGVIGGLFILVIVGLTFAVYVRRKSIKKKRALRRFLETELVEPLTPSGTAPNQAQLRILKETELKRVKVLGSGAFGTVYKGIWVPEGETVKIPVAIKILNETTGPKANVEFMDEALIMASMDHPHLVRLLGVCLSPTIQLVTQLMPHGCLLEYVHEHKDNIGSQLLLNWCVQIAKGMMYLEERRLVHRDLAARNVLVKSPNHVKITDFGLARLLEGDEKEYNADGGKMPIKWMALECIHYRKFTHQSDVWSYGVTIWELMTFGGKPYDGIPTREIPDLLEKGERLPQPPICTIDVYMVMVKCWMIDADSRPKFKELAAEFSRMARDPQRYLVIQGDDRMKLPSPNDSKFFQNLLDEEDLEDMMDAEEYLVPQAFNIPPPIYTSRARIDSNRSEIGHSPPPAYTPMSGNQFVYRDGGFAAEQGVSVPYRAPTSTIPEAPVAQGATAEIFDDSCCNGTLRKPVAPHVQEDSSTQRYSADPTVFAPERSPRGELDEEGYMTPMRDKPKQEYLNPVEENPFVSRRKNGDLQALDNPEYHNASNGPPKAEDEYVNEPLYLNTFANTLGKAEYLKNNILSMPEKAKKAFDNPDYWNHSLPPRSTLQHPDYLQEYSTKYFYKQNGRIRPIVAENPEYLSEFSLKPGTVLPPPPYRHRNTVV

SMILES	inhibition [1]	inhibition [2]	inhibition [3]	inhibition [4]	inhibition [5]	inhibition [6]	inhibition [7]	inhibition [8]	inhibition [9]	inhibition [10]
CC(C)c1ccc(-c2cc(-c3c[nH]nc3-c3ccccn3)ccn2)cc1	5.4%	3.79%	1.74%	0.47%	2.78%	0.79%	-1.43%	4.41%	6.32%	2.22%
CN1CCC(C(=O)Nc2n[nH]c3nc(-c4ccc(O)cc4)c(Br)cc23)CC1	8.11% and 8.66%	1.14% and 1.43%	1.83% and 4.59%	-1.77% and 1.07%	-1.46% and 4.54%	6.86% and 3.66%	7.03% and 4.93%	6.26% and 5.04%	8.49% and 8.92%	4.47% and -1.58%
COc1c(C(N)=O)cc(-c2ccc(Cl)cc2)cc1-c1ccc(S(N)(=O)=O)cc1	8.13%	1.93%	4.65%	5.71%	3.61%	1.74%	4.75%	7.58%	12.9%	0.34%
Fc1cccc(COc2ccc(Nc3ncncc3C#Cc3ccccc3)cc2Cl)c1	11.3%	4.96%	3.65%	1.3%	2.18%	3.69%	4.08%	9.32%	19%	2.19%
NS(=O)(=O)c1ccc(N/N=C2\C(=O)Nc3cccc(CCc4ccncc4)c32)cc1	5.15%	2.41%	2.85%	1.21%	0.87%	-0.81%	3.74%	4.66%	8.01%	4.04%
COC(=O)Nc1nc2ccc(Oc3ccc(NC(=O)Nc4cc(C(F)(F)F)ccc4F)cc3)cc2s1	83.7%	16.8%	36.6%	29.6%	73%	-0.44%	-0.72%	3.56%	3.36%	3.43%
Cc1c2ccc(N(C)c3ccnc(Nc4cccc(S(N)(=O)=O)c4)n3)cc2nn1C	23.3%	3.38%	0.55%	0.19%	10.3%	1.55%	-3.44%	5.59%	12.1%	25.1%
CN1CCN(Cc2ccc(-c3cc4ncnc(Nc5ccc(OCc6cccc(F)c6)c(Cl)c5)c4s3)o2)CC1	8.33% and 7.32%	3.73% and 7.71%	4.63% and 4.53%	0.3% and 3.67%	6.48% and 3.12%	5.26% and 7.95%	62.3% and 65%	81.7% and 91.1%	93% and 97.8%	1.93% and 6.27%
CNC(=O)c1sc(-n2cnc3cc(OC)c(OC)cc32)cc1OCc1ccccc1C(F)(F)F	14%	4.48%	3.52%	0.98%	5.78%	2.12%	3.74%	6.92%	10.3%	2.95%
c1cnn2ncc(-c3ccnc(NCCCN4CCOCC4)n3)c2c1	9.04%	6.96%	3.37%	1.21%	1.07%	1.75%	-0.02%	8.02%	8.49%	0.82%
COc1cc(N2CCN(C(C)C)CC2)ccc1Nc1nc(Nc2cccc(F)c2C(=O)O)c2cc[nH]c2n1	12.6%	3.69%	6.24%	2.82%	2.84%	3.72%	5.93%	11.7%	11.2%	32.5%
Cc1nnc(-c2cccc(-c3ccc(C(=O)NCC4CC4)cc3)c2)o1	9.32%	4.24%	5.58%	1.46%	2.08%	2.59%	5.51%	8.69%	12.5%	3.39%
CCS(=O)(=O)c1ccc(OC)c(Nc2ncc(-c3cccc(F)c3)o2)c1	45.9%	3.05%	6.76%	5.59%	31.7%	38.7%	5.62%	9.46%	17.8%	2.32%
Cn1c(-c2nonc2N)nc2cnccc21	3.92%	3.54%	4.62%	2.84%	2%	4.78%	3.42%	14.9%	17.3%	3.92%
CS(=O)(=O)Nc1ccc(-c2cc(-c3ccccc3)cc(C(N)=O)c2N)cc1	5.3%	0.56%	2.36%	0.54%	0.87%	1.08%	6.84%	4.73%	11.9%	-2.85%
CC1=C(C(=O)Nc2ccc3[nH]ncc3c2)C(c2ccc(F)cc2)N=C(c2ccc(C(F)(F)F)nc2)N1 (stereo not given)	8.11%	3.81%	2.31%	1.15%	2.78%	1.68%	3.01%	7.98%	11.7%	0.93%
